# Assay results as given in PubChem BioAssay (NCATS).
# Records with an inconclusive call do not appear. A number with no mark means an inactive call. Calls of active or inactive are those of the source. Calls follow the shape of the dose curve; as a rule, active = well fitted activation curve with a large enough effect; inconclusive = small, poorly fitted or top-dose-only effect; inactive = flat fitted curve, though single readings scatter.
# Experiment: Cellular Toxicity (caspase-3) H-4-II-E (AID 663);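 also: cells exposed to compound for 16 hr before readout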
# Details: H-4-II-E rat hepatoma, scaled: DMSO 0%, 100 µM tamoxifen 100%; series mostly up to 92.2 µM; caspase-3 activation: at the top concentration
# Excerpt: NIH Chemical Genomics Center [NCGC]
# NIH Molecular Libraries Screening Centers Network [MLSCN]
# National Institutes of Environmental Health Sciences [NIEHS]
# National Toxicology Program [NTP]
# We have developed a 1536-well cell-based assay for quantitative high throughput screening (qHTS) against a number of cell lines to determine in vitro caspase 3/7 of small molecules. This particular assay uses the H-4-II-E cell line which is derived from rat hepatoma.
# NCGC Assay Protocol Summary:
# The Caspase-Glo 3/7 assay (Promega) is a homogeneous method to measure caspase-3 and caspase-7 activities in cultured cells. The quantitation of caspase 3/7 activity is based on the cleavage of a peptide-aminoluciferin substrate. After caspase cleaves the substrate the free aminoluciferin is liberated and serves as the substrate of luciferase, which generates the light. The luminescent signal is proportional to amount of caspase 3/7 activity present.
# Using the Caspase-Glo 3/7 assay, the amount of caspase 3/7 activity was measured in the H-4-II-E cell line with complete culture medium following compound treatment for 16 hours. The assay was performed in opaque white 1536-well plates. In the screen, tamoxifen and doxorubicin were used as positive controls. Library compounds were measured for their ability to cause the activation of caspase 3/7 in the cell line, as reflected by an increase in luminescence signal, in a concentration-dependent manner. Data were normalized to the controls for basal activity (DMSO only) and 100% stimulation (100 uM tamoxifen). AC50 values were determined from concentration-response data modeled with the standard Hill equation.
# qHTS protocol for caspase 3/7 assay in H-4-II-E cells
# [Step] [Parameter] [Value] [Description]
# 1. Reagent; 5 uL; 1500 H-4-II-E cells/well
# 2. Time; 5 hr; 37 °C incubation
# 4. Controls; 23 nL; Tamoxifen 0.23 uM to 100 uM & Doxorubicin 7.0 pM to 100 uM
# 5. Time; 16 hr; 37 °C incubation
# 6. Reagent; 5 uL; Caspase-Glo 3/7 reagent
# 7. Time; 20 min; Room Temperature
# 8. Detection; Luminescence; Viewlux plate reader
# Keywords: caspase 3/7, apoptosis, H-4-II-E cell line, luminescence, NTPHTS, NTPHTS_NCGC, NIEHS, EPA, DSSTox, MLSMR, MLSCN, NIH Roadmap, qHTS, NCGC
SMILES,caspase-3 activation [%],outcome
C=CC(=O)NCNC(=O)C=C,-0.568,–
COC(C)(C)CCCC(C)C/C=C/C(C)=C/C(=O)OC(C)C (stereo unspecified),-0.714,–
CCOCCOC(C)=O,-0.772,–
O=S(=O)(c1ccc(Cl)cc1)c1ccc(Cl)cc1,–,inactive
OCCCBr,1.17,–
CCCCOC(=O)c1ccccc1C(=O)OCc1ccccc1,-0.346,–
Nc1ccc([N+](=O)[O-])cc1,0.474,–
O=[N+]([O-])c1c2ccccc2cc2ccccc12,1.94,–
O=C(O)C(Cl)Cl,0.542,–
CC(=O)[O][Hg][c]1ccccc1,-3.85,–
Nc1ccc(Cl)cc1N,-0.457,–
CN(C)[C@@H]1C(=O)C(C(N)=O)=C(O)[C@@]2(O)C(=O)C3=C(O)c4c(O)cccc4[C@@](C)(O)[C@H]3[C@H](O)[C@@H]12,-0.77,–
c1cc2ccc3cccc4ccc(c1)c2c34,-0.224,–
O=[N+]([O-])c1cc([N+](=O)[O-])c2ccccc2c1,0.322,–
O=C(O)COc1ccccc1,0.887,–
CN(C)NC(=O)CCC(=O)O,-0.506,–
Nc1ccc(Cl)cc1,1.11,–
CCOP(=O)(NC(C)C)Oc1ccc(SC)c(C)c1 (stereo unspecified),0.204,–
CC(C)(O)C(=O)Nc1ccc([N+](=O)[O-])c(C(F)(F)F)c1,3.87,–
C1CCC(NC2CCCCC2)CC1,–,inactive
CCCCCCCCc1ccc(O)cc1,2.46,–
Cc1cc(O)ccc1Cl,0.459,–
COc1ccc(C(c2ccc(OC)cc2)C(Cl)(Cl)Cl)cc1,–,inactive
Nc1ccc(Sc2ccc(N)cc2)cc1,0.971,–
CCCCC(CC)COC(=O)c1ccccc1C(=O)OCC(CC)CCCC (stereo unspecified),0.0501,–
O=[N+]([O-])c1c(Cl)c(Cl)cc(Cl)c1Cl,0.686,–
